This passage reports outcome and AC50 results from PubChem BioAssay (EPA / NIEHS).

As a reminder, the AC50 is the concentration at which the activity in the assay is half-maximal.

Some structures have more than one record in an assay (separate samples or runs), and their calls can disagree. Active and inactive are the calls of the source. How the source made its calls: active means hit-call score of the fitted dose curve at least 0.9, where 1 is the maximum; inactive means score below 0.9.

A short description of assay [1]: APR_HepG2_P-H2AX_72hr: Apredica 72-hour HepG2 Assay for H2AX Phosphorylation (AID 2282916).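 Further: phospho-histone H2A.x immunostain intensity per cell marking DNA damage.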 Particulars: imaging, actives raise or lower the signal. Put shortly:
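Readout: phospho-H2A.x immunofluorescence (FITC secondary) plus Hoechst nuclear stain, high-content imaging at 20x, six fields/well. HepG2, 72 hr compound exposure, 0.39–200 uM, final DMSO 0.5% v/v. Gain or loss fitted relative to DMSO baseline.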

A short description of assay [2]: APR_HepG2_MitoMembPot_72hr: Apredica 72-hour HepG2 Assay for Mitochondrial Membrane Potential (AID 2282917). Particulars: imaging, actives raise or lower the signal. Put shortly:
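HepG2 cells dosed 72 hr with compound at 0.39–200 uM in duplicate, 0.5% v/v DMSO final. Mitochondria stained with 250 nM MitoTracker Red CMXRos for 30 min before formaldehyde fixation, imaged by high-content fluorescence; bidirectional fit versus DMSO.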

Assay [3] can be described thus: APR_HepG2_MitoticArrest_72hr: Apredica 72-hour HepG2 Assay for Mitotic Arrest (AID 2282918). Particulars: high-content imaging, actives raise or lower the signal. Put shortly: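 HepG2, 72 hr exposure, 0.39–200 uM in duplicate, 0.5% v/v DMSO final. Formaldehyde-fixed, Triton-permeabilized, anti-phospho-histone H3/FITC plus Hoechst. ArrayScan imaging at 20x; curves fit bidirectionally against DMSO baseline.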

The nature of assay [4]: APR_HepG2_MicrotubuleCSK_72hr: Apredica 72-hour HepG2 Assay for Microtubule CSK Stabilty (AID 2282919). Particulars: HepG2 microtubule cytoskeleton, high-content imaging, actives raise or lower the signal. The method, boiled down:
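HepG2, 72 hr cmpd exposure, 0.39–200 uM (10 pts, duplicate), 0.5% DMSO. 3.7% formaldehyde fix, 0.5% Triton perm, anti-alpha-tubulin/Cy5 plus Hoechst. HCS fluorescence intensity; bidirectional fit vs DMSO baseline; taxol as positive control.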

Assay [5] in a line: APR_HepG2_P-H2AX_24hr: Apredica 24-hour HepG2 Assay for H2AX Phosphorylation (AID 2282920). Particulars: high-content imaging, actives raise or lower the signal. Put shortly: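 HCS fluorescence imaging of phospho-H2A.x immunostain (with Hoechst 33342 nuclear counterstain) in HepG2 after 24 hr compound exposure; 10 concentrations, 0.39–200 uM, duplicate wells, 0.5% v/v DMSO. Gain or loss of signal fitted relative to DMSO baseline.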

A short description of assay [6]: APR_HepG2_StressKinase_72hr: Apredica 72-hour HepG2 Assay for Stress Kinase (AID 2282921). Particulars: HepG2 stress kinase (phospho-c-Jun) imaging, actives raise or lower the signal. The method, boiled down:
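Phospho-c-Jun immunofluorescence measured by high-content imaging at 20x, six fields per well; bidirectional curve fitting against DMSO as baseline. Dosing: 0.39–200 uM, 72 h, 0.5% DMSO final.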

A short description of assay [7]: APR_HepG2_StressKinase_24hr: Apredica 24-hour HepG2 Assay for Stress Kinase (AID 2282922). The note with it: HepG2 stress kinase (phospho-c-Jun) imaging, actives raise or lower the signal. Put shortly:
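Read-out: phospho-c-Jun immunofluorescence (Cy3 secondary) quantified by high-content imaging at 20x, nuclei defined by Hoechst 33342. Human HepG2 liver cells dosed 24 hr, 0.39–200 uM, DMSO 0.5% v/v; gain or loss of signal fitted relative to DMSO.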

A short description of assay [8]: APR_HepG2_p53Act_72hr: Apredica 72-hour HepG2 Assay for p53 Activation (AID 2282923).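 Further: average cellular p53 protein immunofluorescence intensity in HepG2 cells.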 The note with it: high-content imaging, actives raise or lower the signal. Put shortly:
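Readout: p53 immunofluorescence quantified by automated high-content imaging at 20x, six fields per well, nuclei located via Hoechst. Dosing ran 72 hr over ten concentrations from 0.39 to 200 uM; bidirectional curve fitting against DMSO baseline.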

A short description of assay [9]: APR_HepG2_MitoMass_72hr: Apredica 72-hour HepG2 Assay for Mitochondrial Mass (AID 2282924).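 Further: MitoTracker Red CMXRos stain intensity per cell imaged as mitochondrial mass.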 The note with it: high-content imaging, actives raise or lower the signal. Put shortly: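 Read-out: MitoTracker Red fluorescence intensity from automated imaging (20x, six fields per well) in human HepG2 liver cells. Dosing ran 72 hr, 0.39–200 uM, 0.5% DMSO; bidirectional curve fitting versus DMSO baseline.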

Assay [10] is described as follows: APR_HepG2_NuclearSize_72hr: Apredica 72-hour HepG2 Assay for Nuclear Size (AID 2282925). Particulars: high-content imaging, actives raise or lower the signal. The method, boiled down: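 Read-out: nuclear diameter from Hoechst 33342 images (ArrayScan, 20x, six fields/well), via cell-cycle image analysis. HepG2 were dosed 0.39–200 uM for 72 hr in 0.5% DMSO. Bidirectional fit relative to DMSO.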

Assay [11] can be described thus: ATG_CRE_CIS: Attagene CIS-FACTORIAL HepG2 Assay for human cAMP Responsive Element (CRE) binding protein 3 (AID 2282926). Particulars: HepG2 CRE cis-reporter, Attagene multiplexed mRNA; actives raise or lower the signal. The method, boiled down:
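Readout: fluorescently labelled reporter transcripts resolved by capillary electrophoresis after RT-PCR, taken 24 h post-dosing in transfected HepG2. Endogenous transcription factor activity drives each cis-element reporter; gain or loss of signal fitted relative to DMSO control.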

Assay [12] concerns the target CCAAT/enhancer-binding protein beta (Homo sapiens) (UniProt P17676). Kind of assay: ATG_C_EBP_CIS: Attagene CIS-FACTORIAL HepG2 Assay for human CCAAT/Enhancer Binding Protein (C/EBP) beta (AID 2282927). Particulars: HepG2 Attagene cis-factorial transcription factor reporter; actives raise or lower the signal. Put shortly: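 HepG2, transient MRTU transfection, 24 h treatment. RT-PCR plus CE fluorescence; DMSO negative control, bidirectional fit.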

Assay [13] in a line: ATG_CMV_CIS: Attagene CIS-FACTORIAL HepG2 Assay for human CMV (Internal Marker) (AID 2282928).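 Further: endpoint acts as a background internal control marker rather than a target.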 The note with it: HepG2 CMV promoter reporter, transcription factor profiling; actives raise or lower the signal. Put shortly: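 Readout: fluorescent reporter cDNA fragments separated by capillary electrophoresis after RT-PCR and HpaI cut. Cells: HepG2 carrying transfected cis-promoter reporter constructs, dosed 24 h. Endpoint serves as background internal-marker control, fit bidirectionally versus DMSO.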

The target in assay [14] is Aryl hydrocarbon receptor (Homo sapiens) (UniProt P35869). Kind of assay: ATG_Ahr_CIS: Attagene CIS-FACTORIAL HepG2 Assay for human Aryl Hydrocarbon Receptor (Ahr) (AID 2282930). The note with it: HepG2 AhR cis-factorial reporter transcription; actives raise or lower the signal. The method, boiled down:
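Endogenous factor activity is tracked through cis-promoter reporter units transfected into HepG2 cells. Transcript levels at 24 h are read by fluorescent RT-PCR and capillary electrophoresis, with activity in either direction scored relative to DMSO.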

A short description of assay [15]: ATG_AP_1_CIS: Attagene CIS-FACTORIAL HepG2 Assay for human Activator Protein 1 (AP-1) (AID 2282931). Particulars: HepG2 Attagene cis-factorial AP-1 reporter mRNA; actives raise or lower the signal. The method, boiled down:
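HepG2 cells transiently transfected with cis-element-driven reporter transcription units, dosed for 24 hours. Reporter mRNA measured by RT-PCR, 6-FAM labelling, HpaI digestion and capillary electrophoresis. Bidirectional fitting against DMSO baseline.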

Assay [16] is described as follows: ATG_AP_2_CIS: Attagene CIS-FACTORIAL HepG2 Assay for human Activator Protein 2 (AP-2) (AID 2282932). Particulars: HepG2 AP-2 cis-reporter, Attagene transcription factor profiling; actives raise or lower the signal. Put shortly:
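Read-out: fluorescent reporter mRNA via RT-PCR and capillary electrophoresis, 24 h post-dose in transiently transfected HepG2. Endogenous factors drive cis-promoter reporters; gain or loss of signal fitted bidirectionally against DMSO.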

Assay [17] is described as follows: ATG_BRE_CIS: Attagene CIS-FACTORIAL HepG2 Assay for human Bone Morphogenetic Protein (BMP) Response Element (BRE) (AID 2282933). Particulars: HepG2 BMP response element reporter, Attagene transcription factor profiling; actives raise or lower the signal. Put shortly: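 After a 24 h chemical treatment, transiently transfected HepG2 cells were lysed for RNA; reporter transcripts were quantified by fluorescent RT-PCR and capillary electrophoresis, normalised to DMSO.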

Assay [18] addresses Retinoic acid receptor alpha (Homo sapiens) (UniProt P10276). In words: ATG_DR5_RAR_CIS: Attagene CIS-FACTORIAL HepG2 Assay for human Retinoic Acid Receptor Alpha (RARE), DR5 submotif (AID 2282934).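 On AC50: reporter responds to endogenous RAR alpha beta and gamma in HepG2 not RARA alone.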 Particulars: HepG2 Attagene cis-factorial RARE DR5 reporter, mRNA; actives raise or lower the signal. Put shortly:
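After 24 h of chemical exposure, transiently transfected HepG2 cells were lysed for total RNA; the DR5-regulated reporter transcript was quantified via RT-PCR and capillary electrophoresis, with activity fitted bidirectionally against DMSO.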

Assay [19] deals with Transcription factor E2F1 (Homo sapiens) (UniProt Q01094). Kind of assay: ATG_E2F_CIS: Attagene CIS-FACTORIAL HepG2 Assay for human E2F Transcription Factor 1 (AID 2282935). The note with it: HepG2 Attagene cis-reporter, E2F reporter RNA transcripts; actives raise or lower the signal. Put shortly: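 Transient MRTU transfection of HepG2; 24 h compound exposure; RNA → oligo(dT) RT → PCR → FAM label → HpaI cut → CE fluorescence. Gain/loss of signal fit against DMSO.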
Transcription factor E2F1 (Homo sapiens), sequence (Q01094 whole entry, looked up): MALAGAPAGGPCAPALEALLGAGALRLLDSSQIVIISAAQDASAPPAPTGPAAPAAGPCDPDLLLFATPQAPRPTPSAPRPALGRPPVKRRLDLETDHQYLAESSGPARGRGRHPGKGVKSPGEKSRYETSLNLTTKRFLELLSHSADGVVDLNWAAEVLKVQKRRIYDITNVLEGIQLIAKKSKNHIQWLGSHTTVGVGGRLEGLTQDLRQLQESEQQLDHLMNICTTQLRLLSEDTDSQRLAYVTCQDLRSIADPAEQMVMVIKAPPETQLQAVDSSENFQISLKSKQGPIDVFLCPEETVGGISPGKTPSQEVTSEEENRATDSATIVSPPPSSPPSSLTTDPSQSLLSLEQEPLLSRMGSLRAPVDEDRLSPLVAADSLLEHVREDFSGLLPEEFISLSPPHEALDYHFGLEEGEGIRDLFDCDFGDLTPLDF

Retinoic acid receptor alpha (Homo sapiens), sequence (P10276 whole entry, looked up): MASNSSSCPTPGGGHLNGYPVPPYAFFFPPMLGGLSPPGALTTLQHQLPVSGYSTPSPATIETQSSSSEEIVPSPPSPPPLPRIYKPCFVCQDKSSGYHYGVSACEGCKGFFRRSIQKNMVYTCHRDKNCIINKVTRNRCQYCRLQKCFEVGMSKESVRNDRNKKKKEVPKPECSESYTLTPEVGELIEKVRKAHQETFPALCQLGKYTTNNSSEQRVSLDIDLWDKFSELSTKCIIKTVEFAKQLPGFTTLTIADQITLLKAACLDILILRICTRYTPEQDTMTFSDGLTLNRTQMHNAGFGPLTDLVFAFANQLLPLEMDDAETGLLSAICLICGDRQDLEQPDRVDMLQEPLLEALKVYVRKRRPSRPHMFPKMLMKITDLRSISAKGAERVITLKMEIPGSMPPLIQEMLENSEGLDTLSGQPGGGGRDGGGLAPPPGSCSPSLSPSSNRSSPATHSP
CCAAT/enhancer-binding protein beta (Homo sapiens), sequence (P17676 whole entry, looked up): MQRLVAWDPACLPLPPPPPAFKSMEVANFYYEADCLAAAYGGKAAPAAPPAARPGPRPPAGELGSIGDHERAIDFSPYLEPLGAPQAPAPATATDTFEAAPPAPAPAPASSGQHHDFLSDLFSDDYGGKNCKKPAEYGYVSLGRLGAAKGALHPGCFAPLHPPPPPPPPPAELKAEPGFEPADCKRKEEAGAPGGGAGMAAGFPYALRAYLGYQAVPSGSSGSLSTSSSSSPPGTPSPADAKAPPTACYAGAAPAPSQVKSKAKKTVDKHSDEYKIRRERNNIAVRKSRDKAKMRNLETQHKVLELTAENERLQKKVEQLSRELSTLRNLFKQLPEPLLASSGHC
Aryl hydrocarbon receptor (Homo sapiens), sequence (P35869 whole entry, looked up): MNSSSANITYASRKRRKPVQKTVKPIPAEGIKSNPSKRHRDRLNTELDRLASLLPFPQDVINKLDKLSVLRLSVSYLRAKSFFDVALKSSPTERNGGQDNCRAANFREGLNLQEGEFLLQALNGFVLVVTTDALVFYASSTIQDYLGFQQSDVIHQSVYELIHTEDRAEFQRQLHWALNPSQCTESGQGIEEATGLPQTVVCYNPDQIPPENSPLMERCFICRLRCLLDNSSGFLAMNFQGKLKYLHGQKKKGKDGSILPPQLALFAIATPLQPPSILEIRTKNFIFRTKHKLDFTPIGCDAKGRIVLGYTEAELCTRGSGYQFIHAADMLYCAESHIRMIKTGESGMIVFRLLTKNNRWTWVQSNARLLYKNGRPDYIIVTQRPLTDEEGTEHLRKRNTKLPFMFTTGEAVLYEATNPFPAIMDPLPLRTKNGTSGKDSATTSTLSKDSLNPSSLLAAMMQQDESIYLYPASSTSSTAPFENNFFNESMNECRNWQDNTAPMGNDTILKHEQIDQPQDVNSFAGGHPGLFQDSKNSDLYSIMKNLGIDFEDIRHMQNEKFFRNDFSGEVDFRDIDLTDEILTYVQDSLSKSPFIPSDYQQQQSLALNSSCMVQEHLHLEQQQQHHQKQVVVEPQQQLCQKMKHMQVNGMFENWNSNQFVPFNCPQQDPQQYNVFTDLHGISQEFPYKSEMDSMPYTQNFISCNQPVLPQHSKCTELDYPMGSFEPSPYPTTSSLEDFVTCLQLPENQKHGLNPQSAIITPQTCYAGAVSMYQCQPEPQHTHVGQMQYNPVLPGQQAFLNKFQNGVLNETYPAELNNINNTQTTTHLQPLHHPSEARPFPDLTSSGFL

Take `CSc1nc(NC(C)C)nc(NC(C)C)n1`: the outcome in assay [1], in assay [2], in assay [3], in assay [4], in assay [5] and in assay [6] was inactive. Further, the compound was classed as inactive in assay [7], in assay [8], in assay [9], in assay [10], in assay [11] and in [12]. Also, the compound was classed as inactive in assay [13], in assay [14], in assay [15], in assay [16], in [17] and in assay [19]. Besides, the AC50 in assay [18] is 21.9 µM (active).

For the compound `Cc1ccn2nc(S(=O)(=O)Nc3c(F)cccc3F)nc2n1`, the outcome in assay [1], in assay [2], in [3], in assay [4], in assay [5] and in [6] was inactive. For the same compound, the compound was called inactive in assay [7], in [9], in [10], in assay [11], in assay [12] and in assay [13]. In addition, the compound was classed as inactive in assay [14], in [16], in assay [17], in assay [18] and in assay [19].

With `CCCOc1nn(C(=O)NS(=O)(=O)c2ccccc2C(=O)OC)c(=O)n1C`, the outcome in [1], in [2], in assay [3], in assay [4], in [5] and in assay [6] was inactive. Besides, the outcome in assay [7], in assay [8], in assay [9], in [10], in assay [11] and in assay [12] was inactive. Besides, the result in assay [13], in assay [14], in [16], in [17], in assay [18] and in assay [19] was inactive.

For the compound `O=[N+]([O-])c1cc(C(F)(F)F)c(Cl)c([N+](=O)[O-])c1Nc1ncc(C(F)(F)F)cc1Cl`, the AC50 was 1.13 µM (active) in assay [1]; 0.767 µM (active) in assay [3]; 100 µM (active) in assay [4]; 7.85 µM (active) in assay [12]; 19.1 µM (active) in assay [14]; 2.63 µM (active) in assay [17]. The AC50 in [19] was 9.39 µM (active). Also, the compound was classed as inactive in assay [2], in [5], in [6], in [7], in assay [9] and in [10]. The call in assay [11], in assay [12], in [13], in assay [14], in [16] and in [17] was inactive. The compound was called inactive in assay [18] and in assay [19].
